High-throughput results from PubChem.
Hits are enriched below; roughly 6.3% of the tested compounds scored in any of these assays.
Autofluor 339 – intrinsic fluorescence of library compounds, ex339/em460 – biochemical, MLSMR library, data from DPM-DC assay, artefact control, profiling panel | compound autofluorescence, ex339/em460 nm, NADH buffer; hits give high values; 1 = no-compound wells, NADH background | AID 709, 2007 | fluorescence fold increase at 10 µM | 5.5% of 65,000 active;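 active = at 10 µM, mean starting fluorescence two-fold or more over control wells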;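 note: signal is the first read of a kinetic run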
MK inhibit – S. pneumoniae MK inhibitors, primary screen, biochemical, PK/LDH-coupled NADH absorbance; mevalonate kinase [Streptococcus pneumoniae D39]; purified MK, PK/LDH-coupled NADH absorbance 340 nm; inhibition, % at 10 µM; 0.48% of 65,000 active;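 active = ranked among the strongest by inhibition in the single 10 µM screen, a fixed top-ranked set picked for dose follow-up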
A340 absorber – compound light absorbance at 340 nm, profiling panel, artefact control, biochemical, MLSMR library, data from PS, PMK, MK assays; compound absorbance at 340 nm, fold over control; fold change at 10 µM; 65,000 tested, under 10 active; AID 708, 2007;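 active = at 10 µM dose, initial 340 nm absorbance at least 2 fold that of control wells; inactive = change under 2 fold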;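 note: initial absorbance extrapolated from kinetic A340 decline of NADH oxidation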
Spn DPM-DC inh – S. pneumoniae DPM-DC inhibitors, primary screen, biochemical, PK/LDH-coupled NADH fluorescence | 0.49% of 65,000 active | diphosphomevalonate decarboxylase (Streptococcus pneumoniae D39) | calls only at 10 µM | purified DPM-DC;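 active = the 320 compounds with the highest percent inhibition in the single-dose primary screen, excluding strongly autofluorescent ones, cut at about 32% in these data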;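 note: kinetic rate of NADH fluorescence loss reporting ADP formed by the decarboxylase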
Spn PMK inh – S. pneumoniae PMK inhibitors, primary screen, biochemical, mevalonate pathway, pilot trial included. phosphomevalonate kinase (Streptococcus pneumoniae D39). purified PMK, PK/LDH-coupled NADH absorbance 340 nm. inhibition, % at 10 µM. 0.49% of 65,000 active. AID 539, 2006;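 active = top-ranked compounds by inhibition in the single 10 µM screen, taking a fixed number of the strongest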
NADH coupling – inhibitors of PK/LDH coupling enzymes, profiling panel, artefact control, biochemical, MLSMR library; coupled PK/LDH NADH assays, four targets; IC50, µM (doses to about 10 µM); 0.02% of 65,000 active; AID 774, 2007;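 active = single-dose screening hits from any of four coupled enzyme assays that gave an IC50 when retested across doses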;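 note: the DPM-DC format reads NADH fluorescence rather than 340 nm absorbance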
Each line names hits and unclear results; the compound was inactive in the other large screens.

COc1ccc(OC)c(C2=NO[C@@H]3C(=O)N(c4cc(Cl)ccc4OC)C(=O)[C@H]23)c1	Autofluor 339 2.02
CC1=C(C(=O)N2CCOCC2)C(c2ccccc2F)C2=C(CCCC2=O)N1 (configuration not stated)	Autofluor 339 2.9 (not shown: Spn DPM-DC inh)
CCOC(=O)c1cnc2nc[nH]n2c1=O	none
COc1ccc(C(NC(=O)CNC(C)=O)C(=O)Nc2ccc3c(c2)OCCO3)cc1 (configuration not stated)	none
COc1ccc(-c2nc(N3CCOCC3)nc3n[nH]c(N)c23)cc1	none
CC1(C)CCCN(C(=O)c2coc(=O)c(Br)c2)C1	Autofluor 339 3.7 (not shown: Spn DPM-DC inh)
CCC(C)(C)n1nnnc1C(c1cc2cc3c(cc2[nH]c1=O)OCO3)N1CCN(C)CC1 (configuration not stated)	Autofluor 339 3.78 (not shown: Spn DPM-DC inh)
CCCCC(=O)Nc1cc2nn(-c3ccc(OC)cc3)nc2cc1C	Autofluor 339 3.61 (not shown: Spn DPM-DC inh)
NC(=O)C1(N2CCCCC2)CCN(C(=O)c2cccn3c(=O)c4cc(Cl)ccc4nc23)CC1	Autofluor 339 4.9 (not shown: Spn DPM-DC inh)
COC(=O)COc1ccc2occ(C(C)=O)c2c1	none
COC(=O)Cc1c(C)c2c(O)cc(C)cc2oc1=O	Autofluor 339 2.1 (not shown: Spn DPM-DC inh)
Clc1ccc(-n2nnnc2SCc2c(-c3ccccc3)nc3sccn23)cc1	none
CC12CC(c3ccccc3O1)C(C(=O)NCc1ccccc1)C(=O)N2 (configuration not stated)	none
CC1(c2ccc3c(c2)OCO3)NC(=O)N(CC(=O)Nc2ccc(N3CCOCC3)cc2)C1=O (configuration not stated)	none
O=C1CN(C(=O)c2ccco2)C(c2ccccc2)c2cc(Cl)ccc2N1 (configuration not stated)	none
c1ccc(-n2c(-c3ccncc3)nnc2-c2cccs2)cc1	none
Oc1cc2ccccc2cc1-c1n[nH]c(=S)o1	Autofluor 339 3
CN(C)S(=O)(=O)c1cccc(-c2cn3ccccc3n2)c1	none
Cc1ccc(-c2cn3cccnc3n2)cc1NC(=O)c1ccc(Br)o1	Autofluor 339 3.5 (not shown: Spn DPM-DC inh)
COc1ccccc1C1CC(c2ccc(C)cc2)Nc2ncnn21 (configuration not stated)	none
COc1cc(Cn2c(C(=O)O)cc3sccc32)cc(OC)c1OC	none
COc1cc2c(N3CCOCC3)cc(O)c(CC(=O)Nc3ccccc3)c2cc1OC	Autofluor 339 3.1 (not shown: Spn DPM-DC inh)
CC1(C)CC(=O)C2=C(C1)NC(Nc1nc3ccccc3o1)=NC21CCCCC1	Autofluor 339 2.4
CCc1cccc(CC)c1N(COC)C(=O)Cn1ccccc1=N	none
CCOC(=O)c1c(NC(=O)c2noc3c2CCCC3)sc2c1CCCC2	none
CCOC(=O)C1CCN(C(=O)CN(c2ccc(OC)c(OC)c2)S(=O)(=O)c2ccccc2)CC1	MK inhibit 71.0
O=c1c2ccccc2nc2c3ccccc3ncn12	Autofluor 339 2.27 (not shown: Spn DPM-DC inh)
CN(C)c1nc(SCCOC(=O)Nc2ccccc2)nc(N(C)C)n1	none
CCOC(=O)CSc1nc(N2CCOCC2)c2c(c1C#N)CC(C)(C)N(C)C2	none
CCCN1CC=C2C(C#N)=C(N)C(C#N)(C#N)C(c3cccc(OC)c3OC)C2C1 (configuration not stated)	Autofluor 339 2.2
O=C1CCC(C(=O)N(c2ccccc2)C2(C(=O)NC3CCCCC3)CCCCC2)N1 (configuration not stated)	none
COc1ccc(-c2cc(C(F)(F)F)nc(N3CCOCC3)n2)cc1OC	none
CC(C)C(=O)Nc1nnc(-c2ccccc2)o1	none
Cc1ccc2nc(SCC(=O)N3CCCC3)[nH]c2c1	none
CCC(C)(C)n1nnnc1C(c1cc2cc(C)cc(C)c2[nH]c1=O)N1CCCC1 (configuration not stated)	none
CC(C)(C)N1C(=O)Cc2c1nc(N)c1c(N)nc(N3CCCCC3CO)c(C#N)c21 (configuration not stated)	Autofluor 339 4.85 (not shown: Spn DPM-DC inh)
Cn1c(-c2ccc(N)cc2)nc2ccccc21	Autofluor 339 3.9, Spn DPM-DC inh active
CC(C)c1cc(Nc2cccc(O)c2)cc(C(C)C)c1O	none
CCCc1cc(=O)[nH]c(SCC(=O)Nc2cc3c(cc2C(C)=O)OCO3)n1	Autofluor 339 2.15
COc1cc(NC(=O)c2ccc(Br)o2)ccc1NC(=O)c1ccccc1Cl	none
COc1ccc(NC(=O)C(CCS(C)(=O)=O)NC(C)=O)cc1 (configuration not stated)	none
O=C(CC1CCS(=O)(=O)C1)Nc1ccc[nH]c1=O (configuration not stated)	none
O=C(O)C1CC=CCC1C(=O)N1CCN(c2nc(-c3ccccc3)c3ccccc3n2)CC1 (configuration not stated)	none
O=c1[nH]c(-c2ccccn2)nc2ccccc12	none
COC(=O)C(C)Sc1nc(-c2ccc(OC)cc2)nc2c1c(=O)n(C)c(=O)n2C (configuration not stated)	Autofluor 339 3.59
COc1cccc(NC(=O)c2oc3ccccc3c2NC(=O)C(C)(C)C)c1	none
Cc1nc2nc(-c3ccccc3)cn2nc1C	Autofluor 339 2.2 (not shown: Spn DPM-DC inh)
CCOC(=O)c1c(C)nc2ncccn12	Autofluor 339 2.11 (not shown: Spn DPM-DC inh)
O=S(=O)(c1ccc2nc(-c3ccco3)c(-c3ccco3)nc2c1)N1CCOCC1	Autofluor 339 2.25
Cc1nc2cccc(C(=O)NCc3ccccc3)c2o1	none
COc1cc(NC(=O)c2cccs2)c(OC)cc1NC(=O)CCn1nnc2ccccc21	none
O=C(O)c1nc2ccccc2nc1C(=O)O	none (no result: MK inhibit)
Cc1ccc2[nH]c(-c3ccccc3)cc(=O)c2c1	Autofluor 339 2.16 (not shown: Spn DPM-DC inh)
COCCn1c(=NC(=O)CSCC(=O)Nc2cc(C)on2)sc2cc(C(=O)OC)ccc21	none
CCOC(=O)c1cnn2c(C)cc(-c3ccccc3)nc12	Autofluor 339 3.7 (not shown: Spn DPM-DC inh)
O=C(CS(=O)CC(=O)N(CC(=O)NC1CCCC1)C1CCCC1)Nc1ccc(F)cc1 (configuration not stated)	none
Cc1ccc(NS(=O)(=O)c2cccc(C(=O)Nc3cc(C)on3)c2)cc1	none
c1ccc(C(c2nnnn2C2CCCCC2)N2CCc3ccccc3C2)nc1 (configuration not stated)	Autofluor 339 3.97
CC(C)Cn1cc(C(=O)N2CCOCC2)c2c3ccccc3n(C)c2c1=O	Autofluor 339 2.6
COc1ccccc1-c1cc(C(=O)Nc2ccc(F)cc2F)no1	Autofluor 339 2.1
Cc1cc(-c2ccccc2)nc2cc(C(N)=O)nn12	Autofluor 339 2, Spn DPM-DC inh active
Cn1c2ccccc2c2c(C(=O)O)cn(C3CCCC3)c(=O)c21	Autofluor 339 2.1 (not shown: Spn DPM-DC inh)
COc1ccc(-c2cn3cccnc3n2)cc1NC(=O)c1ccc(Br)o1	Autofluor 339 5.3 (not shown: Spn DPM-DC inh)
Cc1cc(C(=O)CSc2nnnn2-c2ccc(Cl)cc2)c(C)n1CC1CCCO1 (configuration not stated)	Spn DPM-DC inh active
CCOC(=O)N1CCC(NC(=O)Cn2cccc2C(=O)c2ccccc2)CC1	none
